From PubChem BioAssay (NCI)
This is part of a sample that, as a whole, favours compounds with a hit. Of some 79,000 tested, about 15% had one in any assay. A number with no mark means an inactive call. Activity calls are given as the source filed them. Rule as the data show it: active = growth inhibition above about 70%; inactive = the rest.

What was measured:
[1] = NCI Yeast Anticancer Drug Screen. Data for the rad50 strain (AID 155);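 also: 0% = growth of vehicle-only cultures of the same strain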; details: S. cerevisiae rad50 strain growth inhibition; at 50.0 µM; active compounds read high
Procedure, shortened: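 Growth of the mutant yeast was measured after compound exposure and referenced to vehicle-treated cultures.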

[2] = NCI Yeast Anticancer Drug Screen. Data for the mec2-1 strain (AID 157); details: S. cerevisiae mec2-1 strain, at 50.0 µM, active compounds read high
Procedure, shortened: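 Growth inhibition is read against vehicle-treated controls after compound exposure of the mec2-1 yeast strain, which is defective in DNA damage repair or cell cycle control.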

[3] = NCI Yeast Anticancer Drug Screen. Data for the sgs1 mgt1 strain (AID 161);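 also: 0% = growth of cultures given vehicle only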; details: S. cerevisiae sgs1 mgt1 strain, at 50.0 µM, active compounds read high
Procedure, shortened: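 Growth of a repair-deficient yeast mutant was monitored after compound treatment and expressed as inhibition relative to vehicle-treated cultures.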

[4] = NCI Yeast Anticancer Drug Screen. Data for the cln2 rad14 strain (AID 165);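 also: 0% = growth equal to vehicle treated cultures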; details: S. cerevisiae cln2 rad14 strain, at 50.0 µM, active compounds read high
Procedure, shortened: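 Growth inhibition, relative to vehicle-treated controls, is the read-out. The test organism is a yeast strain with defined genetic alterations, cln2 rad14.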

[5] = NCI Yeast Anticancer Drug Screen. Data for the bub3 strain (AID 167); details: S. cerevisiae bub3 mutant strain, at 50.0 µM, active compounds read high
Procedure, shortened: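 Whole-cell yeast assay. The mutant strain was incubated with compounds, and growth inhibition was determined by comparison with vehicle-treated cells.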

[6] = NCI Yeast Anticancer Drug Screen. Data for the mlh1 rad18 strain (AID 175); details: S. cerevisiae mlh1 rad18 strain growth inhibition; at 50.0 µM; active compounds read high
Procedure, shortened: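 Cells of a genetically altered yeast strain, deficient in DNA damage repair, were treated with compound. Their growth was then compared with that of vehicle-treated cultures to give inhibition.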

Row | SMILES | growth inhibition [1] | growth inhibition [2] | growth inhibition [3] | growth inhibition [4] | growth inhibition [5] | growth inhibition [6]
1 | Nc1nc(N)nc(CC(=O)O)n1 | -16.5% | -22.7% | -57% | -60.2% | -14.7% | -36.7%
2 | O=C(O)c1cccn1-c1ccccc1 | -4.05% | -24.6% | -1.55% | -21.1% | -10.2% | -15.6%
3 | COc1cccc2ccc(C(=O)c3ccccc3)nc12 | 34.2% | -3.2% | 7.8% | 23.6% | 28.2% | 15.9%
4 | O=c1ccc2ccc(OP(=O)(O)O)cc2o1 | -12.4% | -15.1% | 11.4% | 14.1% | -34.7% | 19.6%
5 | CCOC(=O)C(C)(C)Oc1ccc2c(-c3ccc(Cl)cc3)cc(=O)oc2c1 | 9.05% | -5.1% | -2.5% | 7.65% | -11.9% | 2.55%
6 | Cc1ccc(NC(=O)CCSC(=O)Nc2ccc(C)cc2)cc1 | -1.2% | -2.65% | -7.05% | 21.2% | 8.1% | 7.9%
7 | ClC(Cl)(Cl)c1ccc(C2OCCO2)cc1 | -17.8% | -6.8% | -7.85% | -26.6% | -22% | -0.3%
8 | COC(=O)NC1CCCCC1 | -2.5% | -13.8% | -4.6% | 20.6% | -8.2% | -6.35%
9 | O=C(O)C/C=C/CC(=O)O | -2.25% | -13.5% | -2.7% | 4.45% | 15.4% | -3.15%
10 | O=[N+]([O-])c1ccccc1S(=O)c1ccccc1 (stereo unspecified) | -1.65% | -0.15% | -4.3% | 11.2% | -6.5% | -6.25%
11 | CN(C)C1CS(=O)(=O)OC2=C1CCSc1ccccc12 (stereo unspecified) | 5.1% | 12.1% | 11.4% | -84.7% | -5.65% | 7.6%
12 | CC1(CO)COC(c2ccccc2)=N1 (stereo unspecified) | 4.65% | 2.85% | 4.55% | -8.9% | -1.3% | 0.75%
13 | COc1ccc(NC(=O)CSc2cc(Cl)ccc2Cl)cc1 | 10.7% | 7.15% | 32.1% | 18.9% | 21.6% | 27.9%
14 | O=C1c2cccnc2C(=O)C2CC3=C(CCCC3)CC12 (stereo unspecified) | 97.9% (active) | 97.4% (active) | 96.9% (active) | 88.2% (active) | 97.4% (active) | 98.5% (active)
15 | O=C(O)CCCC1=C2CCC(=O)C=C2CCC1 | -15.8% | -24.6% | -10.3% | 0.2% | -20.6% | -10.1%
16 | CCCCCCC1(C=O)NC(=O)NC1=O (stereo unspecified) | 4.2% | -12% | -11.2% | -14.1% | -4.6% | -1.35%
17 | CN(C)S(=O)(=O)c1ccc(CCc2ccc(S(=O)(=O)N(C)C)cc2)cc1 | 13.6% | 2.65% | -12.7% | 5.9% | 6.35% | 6.2%
18 | O=[N+]([O-])c1cccc(-c2csc(N=Nc3c(O)[nH]c4ccccc34)n2)c1 | -29.6% | -8.9% | -0.3% | -12.9% | 14.2% | 13.3%
19 | COc1ccc(/C=C2/SC(=S)NC2=O)cc1S(=O)(=O)O | 2.25% | -6.15% | 8.65% | -10.8% | 9.95% | -1.15%
20 | COC(=O)C(C)CC(C)C(=O)OC (stereo unspecified) | 19.6% | -15.8% | 17.6% | 12.7% | -2.95% | 16.4%
21 | COC1OC(CN)C(O)C(O)C1O (stereo unspecified) | 0.15% | 12.1% | 2.35% | 28.2% | 5.7% | 43.2%

Row | SMILES | growth inhibition [1] | growth inhibition [2] | growth inhibition [3] | growth inhibition [4] | growth inhibition [5] | growth inhibition [6]
22 | N#CC(CC(=O)c1ccccc1)c1ccc(Cl)cc1 (stereo unspecified) | 1% | 4.45% | -6.7% | -79.2% | 41.4% | -13.7%
23 | O=C(CC(=O)C(=O)CC(=O)OCc1ccccc1)OCc1ccccc1 | 15% | -19.9% | -0.3% | 11.9% | -21.3% | 2.55%
24 | C=CCOC(=O)C1CC(C)=CC(C)C1C (stereo unspecified) | 23.5% | 3.6% | -13.7% | -46.4% | -12.1% | 5.2%
25 | CC(C)CC(CN(C)C)C(=O)/C=C/c1ccccc1 (stereo unspecified) | 18.2% | -2.25% | 19.4% | -6.95% | 11.8% | 22.1%
26 | CCCCNS(=O)(=O)c1ccc(-c2ccc3c(c2)-c2ccc(S(=O)(=O)NCCCC)cc2S3(=O)=O)cc1 | 28.3% | 7.05% | 1.5% | -33.2% | 20.1% | 9.7%
27 | O=c1oc(-c2ccc(Cl)cc2Cl)nc2cc(Cl)ccc12 | 22.9% | -10.4% | 43.2% | 22.2% | 19.6% | 25.4%
28 | COC(=O)/C=C/CCCC1CCCCC1 | -7.8% | -3.85% | 4.9% | 0.45% | -14.9% | -13.9%
29 | COCC1CCCCC1O (stereo unspecified) | -9.95% | 7.15% | 3.05% | 26.8% | 18.1% | -2.35%
30 | CCOC(=O)/C=C(/C)c1ccccc1 | 12.2% | 18.2% | 6.9% | 0.7% | -2.7% | 3.1%
31 | CCOC(=O)c1cc(NC(C)=O)cn1C | 4.4% | 8.8% | -1.15% | -11% | 6.45% | 16.4%
32 | CC(=O)c1ccc(O)c(CN(C2CCCCC2)C2CCCCC2)c1O | -2.9% | -10.3% | -36.1% | 12.4% | -18% | 4.5%
33 | NC(CCNCCc1ccccc1)CNCCc1ccccc1 (stereo unspecified) | 29.7% | -11.6% | 10.9% | -2.85% | -6.5% | -7.15%
34 | O=C1c2ccccc2-c2ccc3c4ccc5c6c(ccc(c7ccc1c2c73)c64)C(=O)c1ccccc1-5 | 53.2% | 23.4% | 36.8% | 30.6% | 15.2% | 37.5%
35 | O=C(c1ccccc1)C1C(/C=C/c2ccccc2)C(C(=O)c2ccccc2)C1/C=C/c1ccccc1 (stereo unspecified) | 41.2% | -7.1% | 11.8% | 0.4% | -4.5% | 3.25%
36 | Nc1nc(N)c2nc(/C=C/c3ccc4c(c3)OCO4)cnc2n1 | -2.25% | -25.4% | -4.5% | 2.15% | -9.1% | -13.8%
37 | Nc1nc(N)c2nc3c(nc2n1)C(=O)N(c1ccc(C(=O)O)cc1)C3 | 1.55% | 34.9% | 27.9% | -2.8% | 32.1% | 23.2%
38 | C1=CCOCOC1 | -2.35% | -24.4% | -2.35% | -8% | -8.95% | -38.1%
39 | CCOC(=O)c1cccc(N)c1 | -9.6% | -22.2% | -25% | -6.35% | -12.5% | -6.8%
40 | CC(C)CCCC(C)C1CCC2C3CC=C4CC(P(=O)(c5ccccc5)c5ccccc5)CCC4(C)C3CCC12C (stereo unspecified) | 10.3% | -9.9% | -6.05% | -10.5% | 5.75% | -12.1%
41 | O=C(O)c1ccccc1Oc1ccc([N+](=O)[O-])cc1[N+](=O)[O-] | 4.3% | 16.8% | 32% | -82% | 26.8% | 20.1%
